Results on 16 molecules are retold here after the supplement of paper PMC4894684.

Structures can show the parent of a compound that is named as a salt. ± gives the standard deviation of the averaged measurements.

The test deals with Toxoplasma gondii RH (in HFF). The experiment in a line: parasite growth relative to the screen mean (all compounds = 100%); higher = less inhibition of parasite growth. The settings on record: 5 µM; 72 h; oxygen 21 %. The method in brief: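 Parasite growth was reported relative to the screen mean. In that scale, the mean of all compounds equals 100%, and values are averaged over two screens. Compounds from 10 mM DMSO stocks were pin-transferred to 5 µM final onto confluent human foreskin fibroblasts in 96-well plates, infected within 2 h with RH β-Gal–GFP Toxoplasma (MOI 1:5) and grown 72 h at 21% O2, with parasite number read by a CPRG β-Gal assay against in-plate standard curves. Uninfected host-cell viability was checked with CellTiter-Blue.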
In turn, `CN1CCN2c3ncccc3Cc3ccccc3C2C1` (stereo unspecified) [Mirtazepine] registered a parasite growth of 92.3 ± 34%.
The figure for `O=C1CCc2cc(OCCCCc3nnnn3C3CCCCC3)ccc2N1` [Cilostazol] is 74.6 ± 3.3%; for `Cc1nc2c(c(=O)[nH]1)CSCC2` it is 122 ± 32%; for `COc1cc(Br)c(S(=O)(=O)Nc2ccc(Cl)c(O[C@@H]3CCN(C)C3)c2)cc1OC` it is 57.1 ± 16%.
`O=C(Nc1ccc([N+](=O)[O-])cc1O)Nc1ccccc1Br`: the parasite growth came to 107 ± 21%.
Molecule `CCC(C)(C)C(=O)O[C@H]1C[C@@H](C)C=C2C=C[C@H](C)[C@H](CC[C@@H]3C[C@@H](O)CC(=O)O3)[C@H]21` [Simvastatin] returned a parasite growth of 110 ± 18%.
Molecule `COc1ccc(/C=C/C(=O)Nc2ccccc2C(=O)O)cc1OC` [Tranilast] registered a parasite growth of 111 ± 30%.
On to `Cn1cc(C2=C(c3ccc(Cl)cc3Cl)C(=O)NC2=O)c2ccccc21`, for which the parasite growth came out at 136 ± 4.2%.
On to `O=C(Nc1cccc2cccnc12)c1ccc(N2C(=O)[C@@H]3[C@H](C2=O)[C@@H]2C=C[C@H]3C2)cc1` [endo-IWR 1], for which the parasite growth turned out to be 113 ± 21%.
As for `CCCCCCCC/C=C\CCCCCCCC(=O)N[C@@H](CO)Cc1ccc(O)cc1`, the parasite growth came out at 171 ± 11%.
For `FC(F)(F)c1ccc(/C=C/c2nc(COc3ccc(CCCCn4ccnn4)cc3)co2)cc1`, the parasite growth was 36 ± 14%.
The molecule `O=C1NC(=O)c2cc(Nc3ccccc3)c(Nc3ccccc3)cc21` gave a parasite growth of 176 ± 43%.
`CC(C)NCCN(C(C)C)S(=O)(=O)c1ccc(Cl)cc1Cl`: the parasite growth worked out at 142 ± 34%.
In turn, `Cc1ccc(CC2(O)CCN(CCOc3ccc(O)cc3)CC2)cc1` came in with a parasite growth of 111 ± 35%.
With `CCCCN1CCC(CCC(=O)c2cc(Cl)c(N)cc2OC)CC1`, the parasite growth is 67.2 ± 14%.
For the molecule `O=C(O)Cc1cccc(OCCCN(Cc2cccc(C(F)(F)F)c2Cl)CC(c2ccccc2)c2ccccc2)c1` [GW 3965 hydrochloride], the parasite growth was 105 ± 15%.
